Experimental data: ChEMBL document CHEMBL2218924, “A broad activity screen in support of a chemogenomic map for kinase signalling research and drug discovery” (Biochem J, 2013)

Tests used:
[1] = biological target: T1, Interleukin-1 receptor-associated kinase 4 (Homo sapiens) (UniProt Q9NWZ3); settings: at 1 µM
T1 sequence (whole entry): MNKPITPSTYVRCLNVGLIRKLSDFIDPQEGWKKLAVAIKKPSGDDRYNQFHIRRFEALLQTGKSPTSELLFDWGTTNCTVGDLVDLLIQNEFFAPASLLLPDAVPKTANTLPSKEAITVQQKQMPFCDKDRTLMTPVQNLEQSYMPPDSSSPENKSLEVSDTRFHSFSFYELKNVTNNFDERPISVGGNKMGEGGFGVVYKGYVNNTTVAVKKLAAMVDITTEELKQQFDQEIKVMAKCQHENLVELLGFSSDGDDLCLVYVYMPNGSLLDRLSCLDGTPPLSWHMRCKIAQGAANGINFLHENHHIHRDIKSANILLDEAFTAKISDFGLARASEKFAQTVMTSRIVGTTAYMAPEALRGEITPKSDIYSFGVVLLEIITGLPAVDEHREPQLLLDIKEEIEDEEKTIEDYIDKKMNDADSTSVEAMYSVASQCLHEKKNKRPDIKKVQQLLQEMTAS

[2] = biological target: T1, Interleukin-1 receptor-associated kinase 4 (Homo sapiens); settings: at 10 µM
[3] = biological target: Tyrosine-protein kinase JAK2 (Homo sapiens) (UniProt O60674); settings: at 1 µM
Tyrosine-protein kinase JAK2 (Homo sapiens), sequence (O60674 whole entry): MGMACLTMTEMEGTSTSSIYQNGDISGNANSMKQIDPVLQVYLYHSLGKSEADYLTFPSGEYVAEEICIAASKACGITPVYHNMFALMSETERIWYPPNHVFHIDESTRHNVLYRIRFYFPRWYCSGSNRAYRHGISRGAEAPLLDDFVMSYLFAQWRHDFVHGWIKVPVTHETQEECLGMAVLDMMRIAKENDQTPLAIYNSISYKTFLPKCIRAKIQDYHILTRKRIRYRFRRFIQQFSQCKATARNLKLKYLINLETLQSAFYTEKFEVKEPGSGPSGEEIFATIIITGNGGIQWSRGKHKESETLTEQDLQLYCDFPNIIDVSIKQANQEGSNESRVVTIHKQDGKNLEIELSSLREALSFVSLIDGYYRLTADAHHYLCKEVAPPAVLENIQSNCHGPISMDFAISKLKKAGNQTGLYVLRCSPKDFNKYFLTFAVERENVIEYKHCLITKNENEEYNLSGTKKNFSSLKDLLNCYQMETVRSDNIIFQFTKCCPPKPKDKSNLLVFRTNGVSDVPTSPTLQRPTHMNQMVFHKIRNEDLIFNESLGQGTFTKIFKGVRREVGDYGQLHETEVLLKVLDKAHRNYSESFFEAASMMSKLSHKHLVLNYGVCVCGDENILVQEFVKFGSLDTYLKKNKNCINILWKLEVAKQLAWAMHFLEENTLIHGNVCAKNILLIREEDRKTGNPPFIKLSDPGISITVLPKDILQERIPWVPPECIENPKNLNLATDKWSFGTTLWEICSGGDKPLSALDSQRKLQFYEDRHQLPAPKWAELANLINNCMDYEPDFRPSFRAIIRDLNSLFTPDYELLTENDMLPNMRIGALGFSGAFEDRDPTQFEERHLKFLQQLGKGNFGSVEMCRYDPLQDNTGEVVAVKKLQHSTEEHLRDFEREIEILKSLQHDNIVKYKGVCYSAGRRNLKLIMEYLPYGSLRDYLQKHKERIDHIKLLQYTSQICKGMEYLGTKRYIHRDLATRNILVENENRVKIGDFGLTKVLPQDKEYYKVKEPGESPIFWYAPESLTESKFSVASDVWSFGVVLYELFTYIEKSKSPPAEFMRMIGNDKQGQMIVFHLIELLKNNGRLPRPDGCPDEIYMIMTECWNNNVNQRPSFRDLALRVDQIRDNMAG

[4] = biological target: T2, Tyrosine-protein kinase JAK3 (Homo sapiens) (UniProt P52333); settings: at 1 µM
T2 sequence (whole entry): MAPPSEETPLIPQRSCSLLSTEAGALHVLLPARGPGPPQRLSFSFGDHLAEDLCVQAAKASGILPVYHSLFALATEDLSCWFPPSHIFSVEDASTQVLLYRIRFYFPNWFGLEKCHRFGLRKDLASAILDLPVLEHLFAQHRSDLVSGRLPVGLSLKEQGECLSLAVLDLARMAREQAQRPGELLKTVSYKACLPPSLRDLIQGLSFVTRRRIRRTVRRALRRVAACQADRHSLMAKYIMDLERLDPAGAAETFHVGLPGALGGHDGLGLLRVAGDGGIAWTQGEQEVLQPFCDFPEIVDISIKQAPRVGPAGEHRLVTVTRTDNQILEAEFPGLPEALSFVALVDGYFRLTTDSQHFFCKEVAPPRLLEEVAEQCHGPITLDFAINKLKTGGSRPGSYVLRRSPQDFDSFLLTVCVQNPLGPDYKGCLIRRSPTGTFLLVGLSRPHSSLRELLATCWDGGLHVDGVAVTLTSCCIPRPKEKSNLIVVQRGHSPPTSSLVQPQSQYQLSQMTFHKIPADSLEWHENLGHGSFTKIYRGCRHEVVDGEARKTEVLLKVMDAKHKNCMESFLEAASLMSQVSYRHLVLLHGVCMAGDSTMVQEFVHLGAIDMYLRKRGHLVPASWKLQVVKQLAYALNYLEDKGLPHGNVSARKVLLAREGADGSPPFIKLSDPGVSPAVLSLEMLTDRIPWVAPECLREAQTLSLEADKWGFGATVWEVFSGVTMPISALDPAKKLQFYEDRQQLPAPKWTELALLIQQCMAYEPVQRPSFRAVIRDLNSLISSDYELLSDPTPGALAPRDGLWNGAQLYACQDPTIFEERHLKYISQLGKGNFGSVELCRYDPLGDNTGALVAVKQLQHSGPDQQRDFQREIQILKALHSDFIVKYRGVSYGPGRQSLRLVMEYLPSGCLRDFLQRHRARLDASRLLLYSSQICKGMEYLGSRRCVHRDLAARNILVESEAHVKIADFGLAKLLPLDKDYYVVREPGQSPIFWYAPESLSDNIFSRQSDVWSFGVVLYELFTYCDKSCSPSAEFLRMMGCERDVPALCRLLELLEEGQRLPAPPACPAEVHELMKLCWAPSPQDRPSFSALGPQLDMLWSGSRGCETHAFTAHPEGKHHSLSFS

[5] = biological target: Mitogen-activated protein kinase 8 (Homo sapiens) (UniProt P45983); settings: at 1 µM
Mitogen-activated protein kinase 8 (Homo sapiens), sequence (P45983 whole entry): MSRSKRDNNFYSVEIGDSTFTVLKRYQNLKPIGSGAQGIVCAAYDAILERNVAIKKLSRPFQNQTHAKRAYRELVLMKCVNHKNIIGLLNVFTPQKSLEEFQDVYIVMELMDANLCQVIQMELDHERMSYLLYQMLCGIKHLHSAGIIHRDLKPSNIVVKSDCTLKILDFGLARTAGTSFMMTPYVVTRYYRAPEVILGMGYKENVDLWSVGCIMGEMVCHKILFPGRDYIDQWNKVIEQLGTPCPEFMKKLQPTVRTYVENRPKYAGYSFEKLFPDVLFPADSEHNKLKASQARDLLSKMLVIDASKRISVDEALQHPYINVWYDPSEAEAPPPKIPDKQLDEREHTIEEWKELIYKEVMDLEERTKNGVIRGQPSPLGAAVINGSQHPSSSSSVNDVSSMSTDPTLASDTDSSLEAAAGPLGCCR

[6] = biological target: Mitogen-activated protein kinase 8 (Homo sapiens) (UniProt P45983); settings: at 10 µM
[7] = biological target: Mitogen-activated protein kinase 9 (Homo sapiens) (UniProt P45984); settings: at 1 µM
Mitogen-activated protein kinase 9 (Homo sapiens), sequence (P45984 whole entry, looked up): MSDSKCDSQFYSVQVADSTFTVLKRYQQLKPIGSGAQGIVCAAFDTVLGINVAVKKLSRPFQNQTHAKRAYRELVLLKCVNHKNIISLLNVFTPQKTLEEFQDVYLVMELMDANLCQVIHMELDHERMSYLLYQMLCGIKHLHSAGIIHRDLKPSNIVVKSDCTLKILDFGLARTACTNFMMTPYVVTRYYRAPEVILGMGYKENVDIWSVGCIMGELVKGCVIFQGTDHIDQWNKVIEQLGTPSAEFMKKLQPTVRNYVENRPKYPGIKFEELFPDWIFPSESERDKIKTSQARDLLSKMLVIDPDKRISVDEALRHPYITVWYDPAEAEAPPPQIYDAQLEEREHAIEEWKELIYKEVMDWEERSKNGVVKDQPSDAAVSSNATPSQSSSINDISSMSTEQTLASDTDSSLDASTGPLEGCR

[8] = biological target: Mitogen-activated protein kinase 9 (Homo sapiens) (UniProt P45984); settings: at 10 µM
[9] = biological target: Mitogen-activated protein kinase 10 (Homo sapiens) (UniProt P53779); settings: at 1 µM
Mitogen-activated protein kinase 10 (Homo sapiens), sequence (P53779 whole entry): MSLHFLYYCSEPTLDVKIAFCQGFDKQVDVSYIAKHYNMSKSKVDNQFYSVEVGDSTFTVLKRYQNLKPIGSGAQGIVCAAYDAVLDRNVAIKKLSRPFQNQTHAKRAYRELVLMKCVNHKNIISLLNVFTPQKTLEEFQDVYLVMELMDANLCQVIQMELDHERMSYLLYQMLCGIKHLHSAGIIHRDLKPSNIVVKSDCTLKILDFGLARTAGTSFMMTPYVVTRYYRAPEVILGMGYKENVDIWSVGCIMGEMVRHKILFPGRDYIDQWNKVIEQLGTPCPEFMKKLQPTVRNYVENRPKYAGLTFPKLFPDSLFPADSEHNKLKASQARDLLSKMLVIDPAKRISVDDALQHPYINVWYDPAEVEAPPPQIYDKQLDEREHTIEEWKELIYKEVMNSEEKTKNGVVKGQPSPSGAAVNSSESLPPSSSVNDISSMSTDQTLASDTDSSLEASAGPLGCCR

[10] = biological target: Mitogen-activated protein kinase 10 (Homo sapiens) (UniProt P53779); settings: at 10 µM
[11] = biological target: Vascular endothelial growth factor receptor 2 (Homo sapiens) (UniProt P35968); settings: at 1 µM
Vascular endothelial growth factor receptor 2 (Homo sapiens), sequence (P35968 whole entry): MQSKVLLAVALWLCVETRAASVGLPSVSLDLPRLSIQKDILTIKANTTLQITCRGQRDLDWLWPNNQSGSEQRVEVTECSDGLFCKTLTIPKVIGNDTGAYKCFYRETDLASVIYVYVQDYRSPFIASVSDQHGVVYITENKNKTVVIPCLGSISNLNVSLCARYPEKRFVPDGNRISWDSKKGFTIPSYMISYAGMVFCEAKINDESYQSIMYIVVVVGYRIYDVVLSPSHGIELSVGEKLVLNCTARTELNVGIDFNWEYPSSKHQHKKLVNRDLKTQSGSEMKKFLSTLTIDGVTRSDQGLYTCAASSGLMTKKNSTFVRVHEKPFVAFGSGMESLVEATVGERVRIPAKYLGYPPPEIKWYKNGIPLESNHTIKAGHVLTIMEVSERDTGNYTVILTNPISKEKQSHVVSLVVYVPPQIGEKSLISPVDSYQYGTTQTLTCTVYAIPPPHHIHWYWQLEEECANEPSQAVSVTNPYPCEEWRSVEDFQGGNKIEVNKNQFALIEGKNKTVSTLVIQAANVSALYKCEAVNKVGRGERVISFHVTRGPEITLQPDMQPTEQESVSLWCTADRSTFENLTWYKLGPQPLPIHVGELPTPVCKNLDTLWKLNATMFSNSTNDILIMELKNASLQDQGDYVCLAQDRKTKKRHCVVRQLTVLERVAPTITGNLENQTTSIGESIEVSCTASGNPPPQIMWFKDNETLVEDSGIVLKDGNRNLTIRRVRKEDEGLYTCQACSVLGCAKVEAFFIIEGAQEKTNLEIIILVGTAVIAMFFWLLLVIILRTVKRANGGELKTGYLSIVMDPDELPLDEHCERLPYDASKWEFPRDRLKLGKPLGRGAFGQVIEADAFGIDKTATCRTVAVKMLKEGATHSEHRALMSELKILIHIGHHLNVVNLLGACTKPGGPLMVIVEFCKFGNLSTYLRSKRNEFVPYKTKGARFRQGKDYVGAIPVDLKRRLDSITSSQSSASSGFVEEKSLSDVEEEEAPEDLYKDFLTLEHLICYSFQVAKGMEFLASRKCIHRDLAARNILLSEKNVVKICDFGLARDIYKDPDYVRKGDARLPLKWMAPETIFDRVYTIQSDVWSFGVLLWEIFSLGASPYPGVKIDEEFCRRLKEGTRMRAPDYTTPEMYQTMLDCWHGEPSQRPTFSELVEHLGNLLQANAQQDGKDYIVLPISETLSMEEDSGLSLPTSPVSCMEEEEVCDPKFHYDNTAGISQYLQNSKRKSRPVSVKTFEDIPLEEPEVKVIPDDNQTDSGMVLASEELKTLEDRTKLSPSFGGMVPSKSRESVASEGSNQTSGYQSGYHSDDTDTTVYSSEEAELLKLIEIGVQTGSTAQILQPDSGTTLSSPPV

[12] = biological target: Vascular endothelial growth factor receptor 2 (Homo sapiens) (UniProt P35968); settings: at 10 µM
[13] = biological target: Insulin receptor-related protein (Homo sapiens) (UniProt P14616); settings: at 1 µM
[14] = biological target: Insulin receptor-related protein (Homo sapiens) (UniProt P14616); settings: at 10 µM
[15] = biological target: T3, Tyrosine-protein kinase ITK/TSK (Homo sapiens) (UniProt Q08881); settings: at 1 µM
T3 sequence (whole entry): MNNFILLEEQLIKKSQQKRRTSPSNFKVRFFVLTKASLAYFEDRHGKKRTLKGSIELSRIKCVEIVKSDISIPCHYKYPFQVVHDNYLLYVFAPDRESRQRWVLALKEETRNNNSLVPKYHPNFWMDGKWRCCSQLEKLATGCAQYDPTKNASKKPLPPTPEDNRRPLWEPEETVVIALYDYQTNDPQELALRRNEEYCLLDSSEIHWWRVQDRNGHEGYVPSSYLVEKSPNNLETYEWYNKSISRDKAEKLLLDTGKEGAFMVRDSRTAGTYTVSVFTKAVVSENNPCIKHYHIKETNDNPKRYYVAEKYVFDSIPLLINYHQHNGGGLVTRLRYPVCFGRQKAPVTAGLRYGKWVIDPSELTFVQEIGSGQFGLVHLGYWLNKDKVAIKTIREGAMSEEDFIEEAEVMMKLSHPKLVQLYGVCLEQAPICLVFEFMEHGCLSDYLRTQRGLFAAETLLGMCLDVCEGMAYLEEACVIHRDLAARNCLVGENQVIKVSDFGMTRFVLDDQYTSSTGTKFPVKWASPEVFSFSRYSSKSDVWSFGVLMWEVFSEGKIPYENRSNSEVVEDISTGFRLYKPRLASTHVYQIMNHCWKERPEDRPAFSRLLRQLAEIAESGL

[16] = biological target: T3, Tyrosine-protein kinase ITK/TSK (Homo sapiens); settings: at 10 µM
[17] = biological target: Tyrosine-protein kinase JAK2 (Homo sapiens) (UniProt O60674); settings: at 10 µM
[18] = biological target: T2, Tyrosine-protein kinase JAK3 (Homo sapiens); settings: at 10 µM
[19] = biological target: LIM domain kinase 1 (Homo sapiens) (UniProt P53667); settings: at 1 µM
LIM domain kinase 1 (Homo sapiens), sequence (P53667 whole entry, looked up, the tested form may be a part): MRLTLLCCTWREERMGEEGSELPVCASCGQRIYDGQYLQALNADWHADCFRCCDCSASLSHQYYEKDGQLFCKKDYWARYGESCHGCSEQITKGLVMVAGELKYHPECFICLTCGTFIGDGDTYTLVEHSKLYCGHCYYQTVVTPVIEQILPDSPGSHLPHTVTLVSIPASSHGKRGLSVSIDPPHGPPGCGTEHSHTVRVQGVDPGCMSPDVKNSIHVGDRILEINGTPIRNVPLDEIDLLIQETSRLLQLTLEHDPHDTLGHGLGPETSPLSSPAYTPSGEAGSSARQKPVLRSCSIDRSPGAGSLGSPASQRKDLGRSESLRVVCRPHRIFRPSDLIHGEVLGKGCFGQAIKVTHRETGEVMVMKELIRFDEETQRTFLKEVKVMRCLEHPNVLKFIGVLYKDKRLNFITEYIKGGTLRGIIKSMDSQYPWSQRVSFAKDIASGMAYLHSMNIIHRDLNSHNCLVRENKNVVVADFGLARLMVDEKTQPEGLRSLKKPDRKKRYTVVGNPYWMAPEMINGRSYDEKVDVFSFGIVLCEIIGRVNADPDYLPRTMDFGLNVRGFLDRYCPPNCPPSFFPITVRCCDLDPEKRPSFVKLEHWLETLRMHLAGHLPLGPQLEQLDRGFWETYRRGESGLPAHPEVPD

[20] = biological target: LIM domain kinase 1 (Homo sapiens) (UniProt P53667); settings: at 10 µM

Row | SMILES | residual activity [1] [%] | residual activity [2] [%] | residual activity [3] [%] | residual activity [4] [%] | residual activity [5] [%] | residual activity [6] [%] | residual activity [7] [%] | residual activity [8] [%] | residual activity [9] [%] | residual activity [10] [%] | residual activity [11] [%] | residual activity [12] [%] | residual activity [13] [%] | residual activity [14] [%] | residual activity [15] [%] | residual activity [16] [%] | residual activity [17] [%] | residual activity [18] [%] | residual activity [19] [%] | residual activity [20] [%]
1 | O=C1c2ccccc2-c2nc3nnnn3nc21 | 129 | 108 | 111 | 103 | 114 | 83 | 109 | 83 | 112 | 100 | 109 | 104 |  |  |  |  |  |  |  | 
2 | COC(=O)[C@@]1(O)C[C@H]2O[C@]1(C)n1c3ccccc3c3c4c(c5c6ccccc6n2c5c31)C(=O)NC4 | -2 | 0 | 2 | 0 | -12 | -20 | 5 | -11 | -3 | -1 | 3 | 0 | 6 | 1 | 15 | 1 | -1 | 0 | 6 | 3
3 | C[S+]([O-])c1ccc(-c2nc(-c3ccc(F)cc3)c(-c3ccncc3)[nH]2)cc1 (centres undefined) | 113 | 86 | 112 | 107 | 111 | 95 | 74 | 30 |  |  | 107 | 60 | 109 | 56 | 100 | 104 | 119 | 112 | 110 | 82
4 | CCn1cnc2c(Nc3cccc(Cl)c3)nc(N[C@@H]3CCCC[C@@H]3N)nc21 | 85 | 23 | 116 | 112 |  |  |  |  | 91 | 84 | 85 | 45 |  |  | 89 | 39 | 78 | 119 | 89 | 63
